From PubChem BioAssay (Tox21)
Values joined by “and” are separate entries in the source; they are usually repeats but may differ in a detail not shown here. Identical values can stand only once. Records with an inconclusive call do not appear. The source holds several records for some structures; these can differ, active in one and inactive in another. Active and inactive are the calls of the source. Unless noted, calls come from the whole dose curve; as a rule, active = well fitted curve in the direction sought with a large enough effect in the repeat runs; inconclusive = weak or mixed curves; inactive = no such curve, though single readings can be large; an effect the other way counts as inactive or inconclusive.

Experiments:
[1] = qHTS RealTime-Glo MT Cell Viability Assay in HepG2 cells - 24 hour (AID 1224867); note: nearly all actives have a fitted effect of over 50% in size
Procedure, shortened: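 Luminescence read-out: viable HepG2 cells reduce a prosubstrate to a NanoLuc substrate, giving a signal proportional to live cell number. Reads taken at 0, 8, 16, 24, 32 and 40 h of compound exposure at 37 C.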

[2] = qHTS RealTime-Glo MT Cell Viability Assay in HEK293 cells - 32 hour (AID 1224868); note: nearly all actives have a fitted effect of over 50% in size; note: potency is the fitted concentration of half-maximal effect
Procedure, shortened: (§1)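 Nonlytic real-time viability readout: viable cells convert prosubstrate to NanoLuc substrate, giving luminescence proportional to live cell number. HEK293, 600 cells/well, compound added after 5 h, continuous culture at 37 C.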

[3] = A CellTox Green Cytotoxicity Assay to monitor cytotoxicity in HEK293 cells - 0 hour (AID 1224869); note: nearly all actives have a fitted effect of over 50% in size; note: potency is the fitted concentration of half-maximal effect
Procedure, shortened: (§2)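 Homogeneous no-lysis format: HEK293 cell suspension mixed with CellTox Green reagent, seeded, incubated 5 h at 37 C/5% CO2, then dosed by pintool with compound in DMSO.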

[4] = qHTS RealTime-Glo MT Cell Viability Assay in HepG2 cells - 40 hour (AID 1224870); note: nearly all actives have a fitted effect of over 50% in size; note: potency is the fitted concentration of half-maximal effect
Procedure, shortened: (§3)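 HepG2 cells mixed with RealTime-Glo MT reagents (NanoLuc plus cell-permeant prosubstrate) were seeded at 600 cells/well, incubated 5 h at 37 C/5% CO2, then pinned with compounds in DMSO; nonlytic luminescence tracked viability during 40 h treatment.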

[5] = A CellTox Green Cytotoxicity Assay to monitor cytotoxicity in HEK293 cells - 40 hour (AID 1224871); note: nearly all actives have a fitted effect of over 45% in size; note: potency is the fitted concentration of half-maximal effect
Procedure, shortened: as §2

[6] = qHTS RealTime-Glo MT Cell Viability Assay in HEK293 cells - 16 hour (AID 1224872)
Procedure, shortened: as §1

[7] = qHTS RealTime-Glo MT Cell Viability Assay in HepG2 cells - 8 hour (AID 1224873); note: nearly all actives have a fitted effect of over 55% in size; note: potency is the fitted concentration of half-maximal effect
Procedure, shortened: as §3

[8] = qHTS RealTime-Glo MT Cell Viability Assay in HEK293 cells - 40 hour (AID 1224874); settings: RealTime-Glo luminescence; max response: stronger effect = lower value; note: nearly all actives have a fitted effect of over 50% in size; note: potency is the fitted concentration of half-maximal effect
Procedure, shortened: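 Measured as luminescence from the same continuously cultured HEK293 wells at successive time points (0, 8, 16, 24, 32, 40 h) after compound addition. Reagent present from seeding; dosing at 5 h; incubation 37 C.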

[9] = qHTS assay to identify small molecule antagonists of the estrogen related receptor (ERR) signaling pathway from Tox21 library (AID 1224848); note: nearly all actives have a fitted effect of over 50% in size
Procedure, shortened: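 Tox21 10K compounds in DMSO tested for ERR pathway antagonism in NTP's ERR cell line; 18 h, 37 C exposure; ONE-Glo luminescence.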

[10] = qHTS assay to identify small molecule agonists of the estrogen related receptor (ERR) signaling pathway from Tox21 library (AID 1224849; calls by dose curve; note: nearly all actives have a fitted effect of over 15% in size); settings: ERR reporter cell line, ONE-Glo luciferase, 18 h
Procedure, shortened: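 Reporter cells (ERR, NTP source) treated with Tox21 10K compounds 18 h, 37 C. Readout: ONE-Glo luminescence, 30 min RT.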
% is set by controls: 0 for no effect and ±100 for the full control effect.

Nc1ccccc1
inactive: Potency [1] | Potency [2] | Potency [3] | Potency [4] | Potency [5] | Potency [6] | Potency [7] | max response [8] -1.34% [middle of 4 runs]

OCCOc1ccccc1
inactive: Potency [9] | activity change, positive = activation ([10]; at 42.5 µM (top of the series)) 7.59% | activity change, positive = activation ([10]; at 92.4 µM (top of the series)) -33.2% and 4.84% | Potency [1] | Potency [2] | Potency [3] | Potency [4] | Potency [5] | Potency [6] | Potency [7] | max response [8] -3.05% and 0.273% and 2.22%

O=C(O)C(Cl)Cl
inactive: Potency [1] | Potency [2] | Potency [3] | Potency [4] | Potency [5] | Potency [6] | Potency [7] | max response [8] 5.65% [middle of 4 runs]

N#CS
inactive: Potency [1] | Potency [2] | Potency [3] | Potency [4] | Potency [5] | Potency [6] | Potency [7] | max response [8] 6.52% [middle of 4 runs]

Cc1cc(Cl)ccc1N
inactive and 38.9 µM (active): Potency [3] | Potency [5]
inactive: Potency [1] | Potency [2] | Potency [4] | Potency [6] | Potency [7] | max response [8] 9.86% and 3.76% and 5.35%

CC[n+]1ccccc1
inactive: Potency [1] | Potency [3] | Potency [5] | Potency [6] | Potency [7] | max response [8] 9.29% [middle of 4 runs]
active: Potency [8] 21.7 µM
inactive and 34.8 µM (active): Potency [4]
inactive and 38.6 µM (active): Potency [2]

CCCCCC[n+]1ccccc1
inactive: Potency [1] | Potency [3] | Potency [4] | Potency [5] | Potency [6] | Potency [7] | max response [8] -3.16%
active: Potency [8] 27.8 µM [middle of 5 runs]

C[N+](C)(C)Cc1ccccc1
inactive: Potency [1] | Potency [2] | Potency [3] | Potency [4] | Potency [5] | Potency [6] | Potency [7] | max response [8] 3.99% and 18.8% and -0.0813%

COc1ccc(N)cc1
inactive: Potency [1] | Potency [2] | Potency [3] | Potency [4] | Potency [5] | Potency [6] | Potency [7] | max response [8] -4.85% [middle of 4 runs]

CC[N+]1(C)CCCC1
active: Potency [8] 21.9 µM
inactive and 21.9 µM (active): Potency [2]
inactive: Potency [1] | Potency [3] | Potency [4] | Potency [5] | Potency [6] | Potency [7] | max response [8] 3.6% [middle of 4 runs]

CCCC[n+]1ccccc1C
inactive: Potency [1] | Potency [2] | Potency [3] | Potency [4] | Potency [5] | Potency [6] | Potency [7] | max response [8] 0.73% [middle of 6 runs]

Cc1cc(-c2ccc(N)c(C)c2)ccc1N
inactive: Potency [1] | Potency [2] | Potency [3] | Potency [4] | Potency [5] | Potency [6] | Potency [7] | max response [8] -20.5% and -19.5% and -26%

CCCCCCn1cc[n+](C)c1
active: Potency [2] 19.7 µM [middle of 5 runs] | Potency [8] 19.7 µM [middle of 5 runs]
inactive and 35.4 µM (active): Potency [4]
inactive: Potency [1] | Potency [3] | Potency [5] | Potency [7]

CC[N+](CC)(CC)CC
inactive: Potency [1] | Potency [2] | Potency [3] | Potency [4] | Potency [5] | Potency [6] | Potency [7] | max response [8] 2.86% and 1.18% and -0.431%

CCCCCCCCCCCCn1cc[n+](C)c1
49.4 µM (active) and inactive: Potency [7]
inactive: Potency [3] | max response [8] 14.2%

Oc1ccccc1-c1ccccc1
inactive: Potency [1] | Potency [2] | Potency [3] | Potency [4] | Potency [5] | Potency [6] | Potency [7] | max response [8] -9.5% [middle of 4 runs]

CCCCCCCCn1cc[n+](C)c1
active: Potency [2] 3.86 µM and 3.12 µM and 3.93 µM | Potency [5] 19.4 µM and 49.5 µM | Potency [8] 3.46 µM [middle of 4 runs]
inactive: Potency [1] | Potency [3] | Potency [4] | Potency [7]
